Experimental data as given in ChEMBL document CHEMBL3988442, “University of Dundee, Small-Polar-MMV Screening Library” (2021).
In all, about 48,000 compounds went through this assay and about 13,000 (27%) showed an effect of 50% or more. The list shows a part of the results.

tested on: Wolbachia pipientis; test: Anti-Wolbachia Cell-Based Screen; type: functional; design: scale not given: in the data most compounds retested in dose-response had high values; conditions: 5 µM

Structure (SMILES)	Percent Effect
COc1cc(N2CC[C@H]3OCC[C@@]3(COc3nccc(C)n3)C2)ncn1	-2.077%
Cc1nc(-c2ccsc2)ccc1C(=O)NCCN1CCOCC1	-7.078%
CCC(OC)C(=O)NCc1cc2n(n1)CCCN(C1CCCCC1)C2 (stereo unspecified)	113.3%
O=C(CN1CCCCCCC1=O)NCc1ccccn1	8.013%
CCn1nc(C(=O)N2CCNCC2C(=O)Nc2ccc(C)nc2)cc1C (stereo unspecified)	-9.898%
Cc1nc(CCCN2CCOCC2)n(Cc2ccc(F)cc2)n1	-6.384%
CC(NCc1cccn1C)c1noc(-c2ccc(Cl)cc2)n1 (stereo unspecified)	-2.056%
CSC(C)C(=O)NCCC(=O)N1CCN(c2ccccn2)CC1 (stereo unspecified)	112.5%
CCC[C@@H](NC(N)=O)C(=O)N1CCc2c(Cl)cccc2C1	5.459%
COCC(=O)Nc1ccccc1-c1ccc(=O)n(C)n1	7.916%
Cc1ccn(Cc2nc(CC(C)C)no2)c(=O)c1	-2.116%
O=C(NCC1(c2ccc(F)cc2)CCC1)N1CCC2(C1)OCCO2	-19.46%
CCCS(=O)(=O)N1CCC(NC(=O)c2ccc(Cl)s2)CC1	8.314%
O=S(=O)(N1CCOCC1)N1CCCCC1CCc1ccc(O)cc1 (stereo unspecified)	2.652%
O=C(Nc1cccnc1)NC1CCN(c2ccccc2OC(F)F)C1 (stereo unspecified)	-19.82%
Oc1ncccc1-c1nc(-c2cccc(CN3CCOCC3)c2)no1	-1.647%
CC(C)Cc1noc(CN2CCOCC2C)n1 (stereo unspecified)	87.61%
Clc1cccc(C(NCc2ncc[nH]2)c2ccccn2)c1 (stereo unspecified)	3.902%
CN1CCOCC12CCN(c1nncs1)CC2.O=C(O)C(F)(F)F.O=C(O)C(F)(F)F	6.857%
CCCC(CNc1cc(C(C)C)nc2ccnn12)N(C)C (stereo unspecified)	-7.916%
COc1cc(N2CC[C@@H]3O[C@@H](c4ccnc(C)n4)C[C@H]3C2)ncn1	-12.7%
CCOCCC(=O)N(C)Cc1noc(C(C)C)n1	-6.768%

Structure (SMILES)	Percent Effect
CCN(CCCN1CCOCC1)C(=O)c1cnn(CC)c1	-6.092%
Cc1nc(C)n(CC2CCCCN2CC(=O)NC2CCOCC2)n1 (stereo unspecified)	-3.575%
Cc1nnc2n1CCN(C(=O)c1cc(C)n(-c3ccccn3)c1C)C2	-6.785%
O=C(c1ccc[nH]1)N1CCO[C@H]2CC(COCc3ccccn3)C[C@@H]21 (stereo partly specified)	10.05%
Cc1ccccc1C(CNc1ncnc2c1CCNC2)N(C)C (stereo unspecified)	84.04%
CCc1ccc(CN2CCc3ncnc(-c4cccnc4)c3CC2)o1.O=C(O)C(F)(F)F.O=C(O)C(F)(F)F	106.1%
Cc1noc(CCCC(=O)N(CC2CCOC2)C2CC2)n1 (stereo unspecified)	-3.8%
Cc1csc(C(=O)N2CCC3(CC(N(C)c4ccncn4)C3)C2)c1 (stereo unspecified)	119.5%
N#Cc1cccc(OCCCN2CCN(C(=O)c3ccoc3)CC2)c1	-11.27%
Cc1nn(C)c(C)c1C(=O)NC(C)CC(=O)c1cccs1 (stereo unspecified)	89.66%
COc1cccc(S(=O)(=O)NC(=O)CCC2CCCC2)c1	93.05%
CCN(Cc1ccoc1)C(=O)c1cc(S(N)(=O)=O)c(C)o1	-22.47%
CN(C)C(=O)c1cc2ncc(C(=O)NC3CC3)cc2n1C	122.1%
O=C1NC2(Cc3ccccc31)CN(CC1CCCC1)C2	92.98%
CC(C)S(=O)(=O)NCC1CCCN(C(=O)c2ccc(F)cc2)C1 (stereo unspecified)	-11.51%
Cc1ccc(CC(=O)N(CC2CN(C)CCO2)c2nccs2)cn1 (stereo unspecified)	90.15%
Cc1cc2[nH]c(=O)c(=O)[nH]c2cc1S(=O)(=O)NC1CCCCC1	114.9%
Cc1ccc(F)c(OC2(C(=O)O)CCN(C(=O)c3ccncc3)CC2)c1	12.09%
Cc1nn(C)c(Cl)c1C1CCCN1C(=O)c1ccc(N(C)C)nn1 (stereo unspecified)	-10.16%
COC(=O)c1ccc(N2CCN(CCS(C)(=O)=O)C(C)C2)cc1 (stereo unspecified)	130.9%
CN(C)S(=O)(=O)c1ccc(-c2nc(C#N)c(NC(C)(C)C)o2)o1.Cl	93%
Cc1ccc(CN2CCC3(CC2)C(c2ccccc2)CC(=O)N3C)o1.O=C(O)C(F)(F)F (stereo unspecified)	104.4%

Structure (SMILES)	Percent Effect
Cc1nonc1C1CCCN1CCC(=O)N1CCc2ccccc2C1 (stereo unspecified)	3.529%
CC(C)Nc1nc2c(c(NC3CC3)n1)CN(C(=O)Cc1ccsc1)CC2	-13.92%
O=C(O)Cc1cccc(-n2ccnc2-c2ccc(Cl)s2)c1	1.594%
Cc1nnc(CN2CCC(Oc3ccc(F)cc3)CC2)o1	-12.54%
Cn1cc(C2CCCN2c2ncnc3[nH]ccc23)cn1 (stereo unspecified)	-13.62%
Cc1cc(C)n(Cc2cccc(C(=O)NCCN3CCOCC3)c2)n1	-2.99%
CCn1cnnc1CNC(=O)N1CCOC(c2ccc(F)cc2)C1 (stereo unspecified)	-19.34%
Cc1nc(C)c(CC(=O)Nc2nnc(C)s2)c(=O)[nH]1	-6.123%
COc1cc(F)c(S(=O)(=O)N2CCN(C)Cc3ccccc32)cc1OC	-10.31%
c1csc(-c2noc(CN3CCc4cncnc4C3)n2)c1	93.12%
Cc1cc(CC(C)NC(=O)COc2ccc(F)cc2F)[nH]n1 (stereo unspecified)	17.04%
CC(C)(C)CNC[C@H]1Cn2ccnc2CO1	-18.46%
CC(c1cccc(-c2ccc(C(=O)O)cc2Cl)c1)N(C)C (stereo unspecified)	-4.101%
CC(C)c1ncc2c(n1)CN(Cc1nc(Cc3ccccc3)no1)CC2	-0.3417%
Cc1cnc(CNC(=O)[C@@H]2CC[C@@H]3[C@@H](CCN3Cc3ccco3)O2)cn1	-4.994%
CC(C)c1cc(C(=O)N2C[C@H]3CC[C@@H]2CN(Cc2ccccn2)C3)no1	-1.053%
COc1c(CNCC(O)c2ccccc2F)c(C(C)C)nn1C (stereo unspecified)	91.26%
O=C1NCC(C(=O)Nc2ncc(Cc3ccccc3)s2)N1 (stereo unspecified)	107.9%
COc1c(C(=O)NCC(C)Sc2ccccc2)c(C)nn1C (stereo unspecified)	-11.73%
Cl.Cl.O[C@@H]1C[C@@](CNCC2CCCC2)(COc2cccnc2)C[C@@H]1O	-14.64%
CN(C)CC1CN(c2ncnc3[nH]ccc23)CCO1 (stereo unspecified)	4.502%
O=C(c1nc(=O)[nH][nH]1)N1CCC2(CCCCC2)C1	-9.423%

Structure (SMILES)	Percent Effect
O=C(c1cccs1)N1CCc2nnc(COc3cncnc3)n2CC1	6.421%
O=C(c1nnn(-c2ccc(C(F)(F)F)cc2)n1)N1CC(O)C1	9.515%
CCC(CC)C(O)CNC(=O)Nc1cccc(-c2nccn2C)c1 (stereo unspecified)	17.02%
CN1[C@@H](c2ccccc2)[C@@H](C(=O)NCC2CCOCC2)C[C@@]1(C)C(=O)O	-0.5583%
CC(=O)c1ccc(OCC(=O)NC(C)CCc2ccco2)cc1 (stereo unspecified)	-8.021%
COc1cc(N2CCCC(c3nccn3Cc3cccnc3)C2)ncn1 (stereo unspecified)	-16.56%
CC(C)COC(=O)N1CCCN(C(=O)c2ccnc(N(C)C)c2)CC1	6.425%
COc1cccc(S(=O)(=O)CCN2CCCN(C(C)=O)CC2)c1	-4.305%
COCCCN1CCCN(C(C)C(=O)Nc2ccnn2C(C)C)CC1 (stereo unspecified)	-2.846%
CC(=O)N1CCc2ccc(NC(=O)c3cn(C)nn3)cc2C1	105.1%
COc1ccc(S(=O)(=O)NCC(c2cccn2C)N(C)C)cc1F (stereo unspecified)	1.104%
CCN1CCOCC12CCN(C(=O)c1ccsc1)CC2.O=C(O)C(F)(F)F	-8.879%
Cc1cc(CN2CCC(c3ccnn3CCO)CC2)no1	-5.622%
O=C(Nc1ccnc(OC2CCOC2)c1)c1cccs1 (stereo unspecified)	-9.418%
Cc1nn(C)c(N2CCOCC2)c1CNC1CCc2ccccc2C1 (stereo unspecified)	-5.455%
Cc1ccc(CN2CCn3c(CN(C)C(C)C)cnc3C2)s1.O=C(O)C(F)(F)F.O=C(O)C(F)(F)F	102.4%
Cc1ccc(C(=O)NC2CCN(Cc3noc(CC(C)C)n3)CC2)s1	3.066%
N#Cc1ccnc(N2CCN(C(=O)Cc3ccc4c(c3)CCO4)CC2)c1	-0.6491%
Cc1ccc(CN2CCC[C@@H]3CN(C(=O)c4ccco4)C[C@@H]32)o1.O=C(O)C(F)(F)F	-0.1922%
Cl.O=C(NCCn1nc(C2CCNC2)c2cccnc21)c1ccccn1 (stereo unspecified)	108.3%
CSCC(C)(O)CNc1ccccn1 (stereo unspecified)	-2.267%
CCN1C[C@@H]2[C@@H](OC)CCN(C(=O)c3cc(C)nn3CC)[C@@H]2C1.O=C(O)C(F)(F)F	-7.784%

Structure (SMILES)	Percent Effect
COc1ccc2nnc(CCC(=O)Nc3nc(C)c(C)s3)n2n1	119%
CCC1CN(C(=O)c2cccnc2O)CCC(=O)N1Cc1ccccc1 (stereo unspecified)	-1.189%
O=C1CC(NCc2cnc(C3CCCCC3)nc2)CN1c1ccccc1 (stereo unspecified)	-13.32%
Cc1nn(C)c(N(C)C)c1CNCc1cccc(Br)c1	-4.706%
COc1cccc(-c2cc(C3CCCNC3)ccn2)c1 (stereo unspecified)	179.8%
O=C(C1CC1)N1CCC2(COCc3cnc(NCc4ccco4)nc32)C1 (stereo unspecified)	107.6%
CN(Cc1cccnc1)C[C@@H]1OC[C@H]2CN(C(=O)C3CC3)CC[C@H]21.O=C(O)C(F)(F)F.O=C(O)C(F)(F)F	-11.76%
Cc1nc(C)n(CC2CCCN(CCCc3ccccc3)C2)n1 (stereo unspecified)	82.12%
CC(C)N1CCCn2nc(C(=O)NCCc3c[nH]cn3)cc2C1	-16.95%
COc1c(CNCc2cnn(C)c2)c(C(C)C)nn1C	-6.64%
O=C(CN1CC(c2nc(C3CC3)no2)C1)NCC1CCCO1.O=C(O)C(=O)O (stereo unspecified)	11.2%
Oc1nc(C2CC2)nc2c1nnn2C1CCN(Cc2ccoc2)CC1	197.8%
Cc1occc1C(=O)N1CCO[C@H]2[C@H](OCc3cccnc3)CC[C@@H]21.O=C(O)C(F)(F)F	4.513%
Cc1cccc(C)c1NCc1noc(C2CC2)n1	-19.13%
Cc1ccc(C(=O)N2CCC3(CC2)CC(NC(=O)C(C)C)CO3)cc1 (stereo unspecified)	-11.34%
COc1ccccc1NC(=O)CC(C)NCc1scnc1C (stereo unspecified)	-14.83%
COc1ccc(CN2CCN(CC3CC3)[C@@H]3CS(=O)(=O)C[C@@H]32)cc1C	20.23%
CCN1CCCC(NC(=O)c2ccc(C)[nH]c2=O)C1 (stereo unspecified)	104.5%
